Here are results for six molecules from ChEMBL document CHEMBL2218924, “A broad activity screen in support of a chemogenomic map for kinase signalling research and drug discovery” (Biochem J, 2013).

In experiment [1] the target is T1, CDK3/cyclin E (Homo sapiens) (UniProt P24864+O96020+Q00526). Conditions: at 1 µM.
The target of experiment [2] is T1, CDK3/cyclin E (Homo sapiens). Conditions: at 10 µM.
The target of experiment [3] is T2, Cyclin-dependent kinase 5/CDK5 activator 1 (Homo sapiens) (UniProt Q00535+Q15078). Conditions: at 1 µM.
T2 sequence (Q00535 whole entry): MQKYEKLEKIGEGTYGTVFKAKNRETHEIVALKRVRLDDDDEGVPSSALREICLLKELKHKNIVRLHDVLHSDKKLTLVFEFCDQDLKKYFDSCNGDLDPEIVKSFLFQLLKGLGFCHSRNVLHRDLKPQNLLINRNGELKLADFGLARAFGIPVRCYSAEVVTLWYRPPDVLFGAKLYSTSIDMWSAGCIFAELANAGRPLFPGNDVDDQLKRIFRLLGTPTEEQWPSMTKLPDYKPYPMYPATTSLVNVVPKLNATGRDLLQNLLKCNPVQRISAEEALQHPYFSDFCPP
T2 sequence (Q15078 99-307 partner limits assumed): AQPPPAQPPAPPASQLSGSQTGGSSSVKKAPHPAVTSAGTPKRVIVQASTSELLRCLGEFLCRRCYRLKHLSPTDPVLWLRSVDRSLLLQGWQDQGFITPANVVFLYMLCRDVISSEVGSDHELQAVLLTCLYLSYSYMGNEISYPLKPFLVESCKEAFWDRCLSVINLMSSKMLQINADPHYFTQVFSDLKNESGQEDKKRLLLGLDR
For experiment [4], the target named is T2, Cyclin-dependent kinase 5/CDK5 activator 1 (Homo sapiens). Conditions: at 10 µM.
Experiment [5] has the same target. Conditions: at 1 µM. The source holds these as a separate data set.
Experiment [6] shares this target. Conditions: at 10 µM. The source holds these as a separate data set.
Experiment [7] concerns the target T3, CDK6/cyclin D3 (Homo sapiens) (UniProt P30281+Q00534). Conditions: at 1 µM.
The target of experiment [8] is T3, CDK6/cyclin D3 (Homo sapiens). Conditions: at 10 µM.
Experiment [9] has as its target T4, Cyclin-dependent kinase 7/ cyclin H (Homo sapiens) (UniProt P51946+P50613). Conditions: at 1 µM.
Experiment [10] concerns the target T4, Cyclin-dependent kinase 7/ cyclin H (Homo sapiens). Conditions: at 10 µM.
The target in experiment [11] is T5, CDK9/cyclin T1 (Homo sapiens) (UniProt O60563+P50750). Conditions: at 1 µM.
In experiment [12] the target is T5, CDK9/cyclin T1 (Homo sapiens). Conditions: at 10 µM.
The target of experiment [13] is T6, Serine/threonine-protein kinase Chk1 (Homo sapiens) (UniProt O14757).
T6 sequence (whole entry): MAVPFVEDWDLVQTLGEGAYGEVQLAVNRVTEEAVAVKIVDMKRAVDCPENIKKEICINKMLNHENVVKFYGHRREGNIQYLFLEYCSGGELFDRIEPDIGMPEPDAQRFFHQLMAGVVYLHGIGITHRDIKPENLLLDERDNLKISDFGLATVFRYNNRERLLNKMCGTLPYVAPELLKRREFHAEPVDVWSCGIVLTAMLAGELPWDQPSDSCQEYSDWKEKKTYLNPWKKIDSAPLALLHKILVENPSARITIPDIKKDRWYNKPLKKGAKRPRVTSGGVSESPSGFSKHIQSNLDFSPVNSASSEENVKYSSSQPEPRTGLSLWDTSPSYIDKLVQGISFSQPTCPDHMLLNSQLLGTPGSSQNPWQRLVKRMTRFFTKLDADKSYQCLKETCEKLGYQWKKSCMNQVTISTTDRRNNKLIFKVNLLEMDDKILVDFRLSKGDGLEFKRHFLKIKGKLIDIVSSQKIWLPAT
Conditions: at 1 µM.

Experiment [14] deals with T6, Serine/threonine-protein kinase Chk1 (Homo sapiens). Conditions: at 10 µM.
Experiment [15] deals with Serine/threonine-protein kinase Chk2 (Homo sapiens) (UniProt O96017). Conditions: at 1 µM.
Serine/threonine-protein kinase Chk2 (Homo sapiens), sequence (O96017 whole entry): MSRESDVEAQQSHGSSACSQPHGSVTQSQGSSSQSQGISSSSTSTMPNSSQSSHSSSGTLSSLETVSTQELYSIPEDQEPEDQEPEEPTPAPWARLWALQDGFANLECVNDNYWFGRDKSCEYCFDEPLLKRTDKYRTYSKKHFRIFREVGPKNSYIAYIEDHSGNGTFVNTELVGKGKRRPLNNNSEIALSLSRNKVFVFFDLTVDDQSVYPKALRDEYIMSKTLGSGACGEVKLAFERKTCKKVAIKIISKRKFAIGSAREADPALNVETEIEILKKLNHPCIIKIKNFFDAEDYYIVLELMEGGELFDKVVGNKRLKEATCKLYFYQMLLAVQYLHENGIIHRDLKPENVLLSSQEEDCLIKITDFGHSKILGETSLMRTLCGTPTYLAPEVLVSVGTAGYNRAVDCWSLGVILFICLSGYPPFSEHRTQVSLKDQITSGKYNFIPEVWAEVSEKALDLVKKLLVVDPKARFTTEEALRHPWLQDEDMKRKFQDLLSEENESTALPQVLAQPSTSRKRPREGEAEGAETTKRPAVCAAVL
For experiment [16] the target is unchanged. Conditions: at 10 µM.
The target in experiment [17] is Casein kinase I isoform gamma-1 (Homo sapiens) (UniProt Q9HCP0). Conditions: at 1 µM.
Casein kinase I isoform gamma-1 (Homo sapiens), sequence (Q9HCP0 whole entry, looked up, canonical isoform): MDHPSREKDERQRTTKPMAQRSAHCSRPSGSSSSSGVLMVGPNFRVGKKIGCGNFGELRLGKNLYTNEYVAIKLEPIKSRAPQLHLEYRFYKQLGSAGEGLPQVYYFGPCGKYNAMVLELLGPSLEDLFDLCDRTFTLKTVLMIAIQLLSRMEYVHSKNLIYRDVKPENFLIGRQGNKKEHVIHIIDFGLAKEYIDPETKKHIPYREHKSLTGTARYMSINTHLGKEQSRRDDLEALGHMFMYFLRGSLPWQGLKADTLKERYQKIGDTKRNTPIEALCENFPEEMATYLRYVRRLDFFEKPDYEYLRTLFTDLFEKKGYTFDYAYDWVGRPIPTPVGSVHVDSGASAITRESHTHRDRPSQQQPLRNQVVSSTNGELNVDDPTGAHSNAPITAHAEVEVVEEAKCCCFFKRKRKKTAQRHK
Experiment [18] shares this target. Conditions: at 10 µM.
Experiment [19] deals with Casein kinase I isoform delta (Homo sapiens) (UniProt P48730). Conditions: at 1 µM.
Casein kinase I isoform delta (Homo sapiens), sequence (P48730 whole entry, looked up, canonical isoform): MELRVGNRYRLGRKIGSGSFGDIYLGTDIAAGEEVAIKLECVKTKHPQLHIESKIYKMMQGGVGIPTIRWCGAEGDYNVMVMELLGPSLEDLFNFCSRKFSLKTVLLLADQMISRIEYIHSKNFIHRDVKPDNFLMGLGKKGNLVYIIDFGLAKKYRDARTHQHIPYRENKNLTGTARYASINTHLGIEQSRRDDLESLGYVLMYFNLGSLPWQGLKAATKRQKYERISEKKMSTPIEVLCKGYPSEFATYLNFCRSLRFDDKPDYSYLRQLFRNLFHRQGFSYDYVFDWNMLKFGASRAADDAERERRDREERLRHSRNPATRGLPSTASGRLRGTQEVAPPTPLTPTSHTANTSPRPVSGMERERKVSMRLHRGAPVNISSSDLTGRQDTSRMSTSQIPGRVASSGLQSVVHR
Experiment [20] shares this target. Conditions: at 10 µM.

T1 sequence (O96020 whole entry, looked up): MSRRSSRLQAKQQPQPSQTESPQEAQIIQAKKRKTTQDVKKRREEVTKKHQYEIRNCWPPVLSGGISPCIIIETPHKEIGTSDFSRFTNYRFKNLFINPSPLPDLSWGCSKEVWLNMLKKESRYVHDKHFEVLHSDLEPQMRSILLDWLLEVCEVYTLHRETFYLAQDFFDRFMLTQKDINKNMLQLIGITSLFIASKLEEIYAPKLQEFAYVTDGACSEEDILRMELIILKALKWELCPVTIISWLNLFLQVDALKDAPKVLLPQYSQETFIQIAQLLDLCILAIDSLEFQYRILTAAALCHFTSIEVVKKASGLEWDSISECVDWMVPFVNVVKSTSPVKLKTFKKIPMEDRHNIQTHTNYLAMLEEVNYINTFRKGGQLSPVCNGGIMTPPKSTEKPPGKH
T1 sequence (P24864 whole entry, looked up): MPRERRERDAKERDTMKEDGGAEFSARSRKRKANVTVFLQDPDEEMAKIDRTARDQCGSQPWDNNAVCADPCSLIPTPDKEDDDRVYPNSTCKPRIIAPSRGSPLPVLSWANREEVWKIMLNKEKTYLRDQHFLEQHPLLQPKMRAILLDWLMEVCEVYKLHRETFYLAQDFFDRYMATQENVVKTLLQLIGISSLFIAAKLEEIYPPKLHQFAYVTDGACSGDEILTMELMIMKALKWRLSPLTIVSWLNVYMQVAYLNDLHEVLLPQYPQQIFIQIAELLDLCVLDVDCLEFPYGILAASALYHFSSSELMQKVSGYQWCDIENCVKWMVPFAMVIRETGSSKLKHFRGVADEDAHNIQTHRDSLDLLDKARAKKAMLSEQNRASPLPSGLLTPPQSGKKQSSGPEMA
T1 sequence (Q00526 whole entry, looked up): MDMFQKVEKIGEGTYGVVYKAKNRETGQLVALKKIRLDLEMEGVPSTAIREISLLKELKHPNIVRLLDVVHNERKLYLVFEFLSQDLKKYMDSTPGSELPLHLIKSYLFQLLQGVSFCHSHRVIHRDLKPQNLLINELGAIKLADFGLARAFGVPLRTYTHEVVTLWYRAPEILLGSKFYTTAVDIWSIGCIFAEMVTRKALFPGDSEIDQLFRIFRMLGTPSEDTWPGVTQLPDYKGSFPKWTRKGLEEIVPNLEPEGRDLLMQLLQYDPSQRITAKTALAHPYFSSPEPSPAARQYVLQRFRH

`Nc1n[nH]c2nnc(-c3c(-c4ccccc4)nn4ccccc34)cc12`: the residual activity amounted to 90% in experiment [1]; 90% in experiment [2]; 95% in experiment [3]; 99% in [4]; 112% in experiment [5]; 79% in [6]. Moreover, the residual activity in [7] is 81%; in experiment [8], 43%; in [9], 106%; in [10], 89%; in experiment [11] it was 98%; in experiment [12] it was 92%. In addition, the residual activity in experiment [13] was 90%; in [14], 82%; in experiment [15] it was 98%; in experiment [16], 78%; in experiment [17] it was 94%; in experiment [18] it was 84%. Besides, the residual activity is 60% in [19] and 17% in experiment [20].
`COc1cc2ncnc(N3CCN(C(=O)Nc4ccc(Oc5ccccc5)cc4)CC3)c2cc1OC`: the residual activity was found to be 79% in experiment [1]; 75% in experiment [2]; 95% in experiment [3]; 55% in experiment [4]; 108% in experiment [5]; 75% in experiment [6]. Moreover, the residual activity in experiment [7] was found to be 82%; in experiment [8] it was 86%; in experiment [9], 90%; in experiment [10] it was 93%; in experiment [11] it was 94%; in [12] it was 48%. For the same molecule, the residual activity in experiment [13] turned out to be 82%; in [14] it was 80%; in experiment [15], 96%; in [16], 96%; in experiment [17], 88%; in experiment [18] it was 79%. Also, the residual activity turned out to be 78% in experiment [19] and 89% in experiment [20].
Consider `Cn1nc2c3c(cccc31)C(=O)c1ccccc1-2`, for which the residual activity in experiment [1] amounted to 89%; in [2], 72%; in experiment [3] it was 83%; in experiment [4], 93%; in experiment [5], 97%; in [6], 80%. Moreover, the residual activity in [7] came to 92%; in experiment [8] it was 76%; in [9], 91%; in experiment [10], 73%; in [11] it was 94%; in [12], 90%. In addition, the residual activity in experiment [13] turned out to be 94%; in [14] it was 75%; in experiment [15] it was 75%; in experiment [16], 40%; in experiment [17] it was 99%; in experiment [18] it was 82%. The residual activity was 15% in experiment [19] and 1% in experiment [20].
For the molecule `O=C1NC(=O)/C(=C/c2ccc3c(c2)OC(F)(F)O3)S1`, the residual activity in experiment [1] came to 104%; in experiment [2], 89%; in experiment [3] it was 102%; in [4] it was 91%; in experiment [5], 101%; in experiment [6], 94%. For the same molecule, the residual activity in [7] stood at 98%; in [8] it was 90%; in experiment [9], 88%; in [10] it was 86%; in experiment [11], 94%; in experiment [12] it was 77%. The residual activity came out at 94% in experiment [13]; 88% in [14]; 93% in experiment [15]; 85% in [16]; 95% in experiment [17]; 94% in [18]. Besides, the results for the residual activity in experiment [19] and in [20] were 80% and 65%, respectively.
Take `CCN(CC)CCCCN1c2ccccc2Oc2ccc(Cl)cc21`: the residual activity in experiment [1] is 117%; in [2] it was 94%; in experiment [3], 99%; in experiment [4] it was 102%; in [5] it was 100%; in experiment [6] it was 105%. Besides, the residual activity in experiment [7] was found to be 108%; in experiment [8] it was 103%; in [9], 89%; in experiment [10] it was 105%; in experiment [11], 108%; in experiment [12] it was 108%. Moreover, the residual activity is 99% in experiment [13]; 103% in experiment [14]; 94% in [15]; 103% in experiment [16]; 102% in experiment [17]; 103% in [18]. The residual activity in [19] is 95%; in [20], 96%.
On to `CO[C@H]1C[C@@H]2CC[C@@H](C)[C@@](O)(O2)C(=O)C(=O)N2CCCC[C@H]2C(=O)O[C@H]([C@H](C)C[C@@H]2CC[C@@H](O)[C@H](OC)C2)CC(=O)[C@H](C)/C=C(\C)[C@@H](O)[C@@H](OC)C(=O)[C@H](C)C[C@H](C)/C=C/C=C/C=C/1C`, for which the residual activity in [1] came out at 90%; in experiment [2], 86%; in experiment [3] it was 90%; in [4] it was 92%; in [5], 78%; in [6] it was 100%. Also, the residual activity in [7] stood at 88%; in [8], 89%; in [9] it was 88%; in [10] it was 94%; in experiment [11], 120%; in [12], 98%. For the same molecule, the residual activity came out at 77% in experiment [13]; 98% in [15]; 85% in experiment [16]; 87% in experiment [17]; 101% in experiment [18]; 84% in experiment [19]. In addition, the residual activity in experiment [20] amounted to 109%.
